Screening data: PubChem, National Center for Advancing Translational Sciences (NCATS)
Pf growth 96h: inhibits malaria parasite growth, 96 h. P. falciparum luciferase reporter growth, 96 h. Potency, µM (titrated, usually from 28.7 µM), without a hit: at the top dose activity change, negative = inhibition, actives largely listed as inhibitors. 6.9% of 320,000 active. AID 504834; note: potency is the fitted concentration of half-maximal effect; % is set by controls: 0 for no effect and ±100 for the full control effect
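Compounds incubated with erythrocytes infected by luciferase-expressing P. falciparum (2% hematocrit, 0.05% parasitemia final) for 96 hours, 37 C in 5% CO2. Growth inhibition scored as decreased luciferase luminescence.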
HCMV inh: inhibitors of human cytomegalovirus. AID 1259415. 4.5% of 410,000 active. HFF cells, HCMV-luciferase reporter, 72 h; stronger effect = lower value. activity change, negative = inhibition, % at 57.5 µM; in the data active = activity change below about -60%; inconclusive = no clear call, values can overlap the other calls; inactive = above about -39%; note: % is set by controls: 0 for no effect and ±100 for the full control effect
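Steps: HFFs plated, 16 h 37C; compounds added; HCMV-luciferase added to MOI 1 PFU/cell; 72 h 37C; OneGlo reagent, 5 min room temperature; luminescence read, normalized to controls.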
SARS PLP yeast: inhibitors of SARS-CoV papain-like protease in yeast | S. cerevisiae expressing SARS-CoV PLpro, growth rescue | Potency, µM (doses to about 32.9 µM), for the others: top-dose activity, positive = growth rescue, usual class: activators | 0.19% of 330,000 active | AID 485353; calls by dose curve; note: potency is the fitted concentration of half-maximal effect; 0% is about no effect; nearly all actives have a fitted effect of over 55% in size
HCV inh: HCV inhibition; Huh7.5.1 HCVcc-Cre infection, luciferase reporter, 44 h; Potency, µM (highest dose often 41.8 µM), for inactives: at the top dose activity change, negative = inhibition, hits mostly inhibitors; 3.4% of 340,000 active; AID 651820; note: potency is the fitted concentration of half-maximal effect; % is set by controls: 0 for no effect and ±100 for the full control effect
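A cell-based infection assay in which seeded cells (1,000 per well) receive test compound after 4 h, are inoculated with HCVcc-Cre at approximately 0.5 moi, and are incubated 44 h before luminescence detection.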
Sm TGR block: blocks Schistosoma mansoni thioredoxin glutathione reductase. 3% of 360,000 active. purified TGR, DTNB reduction, TNB absorbance 405 nm. Potency, µM (doses to about 114 µM), inactives show at the top dose activity change, negative = inhibition, most hits filed as inhibitors. Q962Y6; note: potency is the fitted concentration of half-maximal effect; % is set by controls: 0 for no effect and ±100 for the full control effect; nearly all actives have a fitted effect of over 60% in size
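TGR 20 nM + NADPH 100 uM (dispensed conc.), cpd preinc 15 min RT; start with NADPH (500 uM addition) then DTNB (15 mM addition). Kinetic TNB absorbance, 405 nm filter. Four-parameter Hill fit across titration.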
Pf growth 48h: P. falciparum growth inhibition at 48 hours (one generation); 5.9% of 310,000 active; P. falciparum luciferase growth in erythrocytes, 48 h; Potency, µM (doses to about 28.7 µM), without a hit: at the top dose activity change, negative = inhibition, actives largely listed as inhibitors; note: potency is the fitted concentration of half-maximal effect; % is set by controls: 0 for no effect and ±100 for the full control effect
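Compounds are pin-transferred into medium, infected erythrocytes (2% hematocrit, 0.1% parasitemia final) are added, and plates sit one parasite generation at 37 C in 5% CO2. Detection reagent is then added and luminescence measured.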
* = called active by the depositor; [ ] = dose if it differs, or a comment. An excerpt weighted towards active compounds, which were near 15% of everything screened. Unless noted, calls come from the whole dose curve; as a rule, active = well fitted curve in the direction sought with a large enough effect; inconclusive = small, poorly fitted or top-dose-only effect, or another doubt; inactive = no such curve, though single readings can be large; an effect the other way counts as inactive or inconclusive.

Cc1nc2cc(Oc3nc(NCCN(C)C)nc4ccsc34)ccc2s1 was read as HCMV inh -23.
For CCOC(=O)c1c(NC(=O)CCl)sc(CN(C)C)c1-c1ccccc1 the results were Pf growth 96h inconclusive, HCMV inh -6, SARS PLP yeast 2%, HCV inh inconclusive, Sm TGR block 16µM* and Pf growth 48h 13µM*.
CCOc1ccc(CN(C(=O)c2cc(=O)c3cc(C)cc(C)c3o2)C2CCS(=O)(=O)C2)cc1 (centres undefined) was read as Pf growth 96h 0%, HCMV inh 165, SARS PLP yeast -4%, HCV inh inconclusive, Sm TGR block 1% and Pf growth 48h 3.7µM*.
Screening COc1ccc(-c2nnc3sc(-c4cccs4)nn23)cc1OC returned Pf growth 96h 12µM*, HCMV inh -8, SARS PLP yeast 0%, HCV inh -8%, Sm TGR block -28% and Pf growth 48h -9%.
CC1CCc2nc(NC(=O)Cc3cccs3)sc2C1 (centres undefined) was read as HCMV inh 27, SARS PLP yeast -7%, HCV inh inconclusive, Sm TGR block 0% and Pf growth 48h 142%.
`CC[N+](CC)(CC#Cc1ccccc1)CC#Cc1ccccc1` gave Pf growth 96h inconclusive, HCMV inh -30, SARS PLP yeast 1%, HCV inh -6%, Sm TGR block 4% and Pf growth 48h 1.5µM*.
Screening O=C(CSc1nc2ccccc2c(=O)[nH]1)Nc1cccc([N+](=O)[O-])c1 returned Pf growth 96h 1.2µM*, HCMV inh 19, SARS PLP yeast -4%, HCV inh -19%, Sm TGR block -1% and Pf growth 48h -21%.
Screening CCOC(=O)c1sc(NC(=O)CSc2n[nH]c(CC(C)C)n2)nc1C returned Pf growth 96h inconclusive, HCMV inh -62*, SARS PLP yeast 9%, HCV inh inconclusive, Sm TGR block -13% and Pf growth 48h 4%.
For CCOC(=O)c1ccccc1NC(=O)Cn1c(=O)n(CCC(=O)N2CCc3ccccc3C2)c(=O)c2ccccc21 the results were HCMV inh -11 and Sm TGR block 3%.
`COc1ccc(NS(=O)(=O)c2cccc(C(=O)NCC(c3ccccc3OC)N3CCCC3)c2)cc1` (centres undefined) gave Pf growth 96h inconclusive, HCMV inh -26, SARS PLP yeast 5%, HCV inh -19%, Sm TGR block -23% and Pf growth 48h 10µM*.
For Cc1ccc(S(=O)(=O)c2cccc(S(=O)(=O)N3CCCC3)c2)cc1S(=O)(=O)N1CCCC1 the results were Pf growth 96h 87%, HCMV inh -23, SARS PLP yeast -5%, HCV inh 16µM*, Sm TGR block -2% and Pf growth 48h -34%.
For CCCC[n+]1ccn(-c2nc3ccccc3nc2[N-]S(=O)(=O)c2ccccc2)c1 the results were Pf growth 96h 15µM*, HCMV inh 20, SARS PLP yeast -8%, HCV inh 13% and Sm TGR block -15%.
Screening Cn1ccnc1C(=O)c1cc(SCC(=O)NC2CC2)nc2ccccc12 returned Pf growth 96h 12%, HCMV inh -6, SARS PLP yeast -4%, HCV inh -7%, Sm TGR block -1% and Pf growth 48h 17%.
CCc1cc(=O)oc2c3c(cc(OCC(=O)NCCC(=O)O)c12)OC(C)(C)CC3 was read as Pf growth 96h inconclusive, HCMV inh inconclusive, SARS PLP yeast 0%, HCV inh -2%, Sm TGR block 6% and Pf growth 48h -19%.
Screening COCCCNC(=O)c1ccc2c(c1)ncn2-c1ccc(C)cc1C returned Pf growth 96h 0%, SARS PLP yeast -2%, HCV inh -13%, Sm TGR block 11% and Pf growth 48h 12µM*.
COC(=O)c1nccc2c1[nH]c1ccccc12 was read as Pf growth 96h 18%, HCMV inh -10, SARS PLP yeast 2%, HCV inh 0%, Sm TGR block -4% and Pf growth 48h 24%.
For CCOC(=O)c1c(C)[nH]c(C)c1S(=O)(=O)N1CCN(c2ccc(F)cc2)CC1 the results were Pf growth 96h 8.3µM*, HCMV inh 29, SARS PLP yeast 3%, HCV inh 5%, Sm TGR block -8% and Pf growth 48h -6%.
`CC(=O)O[C@H]1C=C[C@@H](NC(=O)OC(C)(C)C)C1` gave HCMV inh 8.
For [Hg+][c]1ccccc1 the results were Pf growth 96h 3.4µM* and Pf growth 48h 4.8µM*.
C#CCNC(=O)C1=C[C@@H](c2cn(C(C)=O)c3ccccc23)C[C@@H](OCCCCO)O1 was read as Pf growth 96h inconclusive, HCMV inh -30, SARS PLP yeast -1%, HCV inh -7%[8.37 µM], Sm TGR block 40µM* and Pf growth 48h inconclusive.
CN1CCSc2ccc(C(=O)NCc3cccc(F)c3)cc21 was read as Pf growth 96h 9.3µM*, HCMV inh 23, SARS PLP yeast -15%, HCV inh inconclusive, Sm TGR block 4% and Pf growth 48h -22%.
O=C(CNC(=O)c1ccccc1Cl)N/N=C/C=C/c1ccccc1 was read as Pf growth 96h inconclusive, HCMV inh -39, SARS PLP yeast 22%, HCV inh -1%, Sm TGR block -4% and Pf growth 48h 18%.
`CCn1c(SCc2cc(=O)[nH]c3ccccc23)nc2c1c(=O)n(C)c(=O)n2C` gave HCMV inh 4 and HCV inh 5%.
For Cc1nc2ccccc2n1CC(=O)c1ccc(O)c(O)c1 the results were Pf growth 96h inconclusive, HCMV inh 5, SARS PLP yeast -3%, HCV inh -27%, Sm TGR block -4% and Pf growth 48h inconclusive.
CCOc1cccc(C(=O)N(Cc2ccc(C(C)C)cc2)C2CCS(=O)(=O)C2)c1 (centres undefined) was read as HCMV inh 18 and Sm TGR block 1%.
OC[C@@H]1CN(CCN2CCOCC2)C[C@H](n2cnc3c(NCc4ccc(F)cc4)ncnc32)O1 was read as HCMV inh 13.
Screening OC1CCCCC1 returned Pf growth 96h 26%, HCMV inh 1, SARS PLP yeast -6%, HCV inh -9%, Sm TGR block -14% and Pf growth 48h 32%.
`CCCN(C(=O)c1cc2c(s1)-c1ccccc1SC2)c1ccccc1F` gave HCMV inh -68* and Sm TGR block -2%.
For COCC(=O)N1C[C@H](C)[C@H](OC)CN(C)C(=O)c2cc(NC(=O)Nc3cccc(F)c3)ccc2OC[C@@H]1C the results were HCMV inh -12.
`COc1ccc(N2Cc3cccc(C(=O)Nc4ccc(C(C)C)cc4)c3C2=O)cc1` gave HCMV inh 34 and Sm TGR block -13%.
